Inconclusive results are not listed. Values without a mark were called inactive. Activity calls are given as the source filed them. The call rests on the fitted dose curve; in most records, active means well fitted inhibition curve with a large enough effect; inconclusive means small, poorly fitted or top-dose-only effect; inactive means flat fitted curve, though single readings scatter.
Assays:
Experiment in all cases: Cytotoxic Profiling of Annotated Libraries Using Quantitative High-Throughput Screening (AID 1296008); further: nearly all actives have a fitted effect of over 60% in size
Conditions in all cases: Five cell lines viability, CellTiter-Glo ATP luminescence, 48-72 h; max response: hits give low values
CRL-7250 = normal cell line; test system: CRL-7250
In short: (§1)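 Cytotoxicity was measured as CellTiter-Glo ATP luminescence, read after 10 min at room temperature. Compound treatment of the cells lasted 48 or 72 hr at 37 degrees Celsius in a qHTS format.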

HaCat = test system: HaCat
In short: as §1

KB-3-1 = test system: KB-3-1
In short: as §1

NIH3T3 = test system: NIH3T3
In short: as §1
On the % scale 0 is the no-effect control and ±100 the full control effect; potency means the concentration at half of the fitted maximal effect.

SMILES: O=C(N[C@H]1CCC[C@H](CO)C1)C1CCN(c2nc3cc(Cl)c(-c4ccc(Cl)cc4)cc3o2)CC1
- max response (CRL-7250): -0.419%
- max response (HaCat): -4.31%
- max response (KB-3-1): -14.3%
- max response (NIH3T3): 0.931%

SMILES: CCOC(=O)N1c2ccc(C(F)(F)F)cc2C(N(Cc2cc(C(F)(F)F)cc(C(F)(F)F)c2)C(=O)OC)CC1CC (stereo not given)
- max response (CRL-7250): -2.53%
- max response (HaCat): -2.39%
- max response (KB-3-1): -0.758%
- max response (NIH3T3): 3.11%

SMILES: COc1c(F)cccc1C(=O)N1C[C@@H](C)CC[C@H]1CNc1ccc(Br)cn1
- max response (CRL-7250): -14.6%
- max response (HaCat): 1.51%
- max response (KB-3-1): -16%
- max response (NIH3T3): -27.7%

SMILES: CC(C)(C)OC(=O)c1ncn2c1C(C)(C)Nc1ccccc1-2
- outcome (CRL-7250): inactive
- max response (HaCat): 2.2%
- max response (KB-3-1): 0.574%
- max response (NIH3T3): 0.0612%

SMILES: C/C(=C\Cc1c(O)c(Cl)c(C)c(C=O)c1O)CC/C=C(\C)[C@H]1CC(=O)C(C)(C)O1
- max response (CRL-7250): -27.3%
- max response (HaCat): -8.07%
- max response (KB-3-1): -27.9%
- max response (NIH3T3): -17.5%

SMILES: CC[C@@H]1C[C@]1(NC(=O)[C@@H]1C[C@@H]2CN1C(=O)[C@H](C(C)(C)C)NC(=O)OCC(C)(C)CCCCc1cccc3c1CN(C3)C(=O)O2)C(=O)NS(=O)(=O)C1CC1
- max response (CRL-7250): -9.24%
- max response (HaCat): -6.71%
- max response (KB-3-1): -19.5%
- outcome (NIH3T3): inactive

SMILES: CC1(C)CC[C@]2(C(=O)O)CC[C@]3(C)C(=CCC4[C@@]5(C)C[C@@H](O)[C@H](O)C(CO)(CO)C5CC[C@]43C)C2[C@@H]1O (stereo not given in full)
- Potency (CRL-7250): 7.96 µM (active)
- max response (HaCat): -58.7%
- Potency (KB-3-1): 10 µM (active)
- max response (NIH3T3): -1.94%

SMILES: C=C1C(=O)OC[C@@H]1C/C=C(\C)CC1CC(C)C(=O)O1 (stereo not given in full)
- max response (CRL-7250): -16.8%
- max response (HaCat): 2.44%
- outcome (KB-3-1): inactive
- max response (NIH3T3): -3.27%

SMILES: CCCC(CCC)C(=O)NCc1ccc2c(cnn2-c2ccccc2OC)c1
- max response (CRL-7250): -29.2%
- max response (HaCat): 3.89%
- max response (KB-3-1): -13.4%
- max response (NIH3T3): 0.011%

SMILES: COc1cc(C(C)=O)c(OC)c2c1OC(C)(C)C=C2
- outcome (CRL-7250): inactive
- max response (HaCat): -6.75%
- outcome (KB-3-1): inactive
- outcome (NIH3T3): inactive

SMILES: Cc1ccc(N2CCN(CCC3NC(=O)c4ccccc43)CC2)cc1C (stereo not given)
- max response (CRL-7250): 4.52%
- max response (HaCat): -0.27%
- max response (KB-3-1): -2.29%
- max response (NIH3T3): 0.934%

SMILES: O=C(/C=C/c1ccccc1O)O[C@@H]1O[C@H](CO)[C@@H](O)[C@H](O)[C@H]1O
- max response (CRL-7250): 2.59%
- max response (HaCat): -3.03%
- outcome (KB-3-1): inactive
- outcome (NIH3T3): inactive

SMILES: C[C@@H]1O[C@@H](O[C@H]2[C@H](O[C@H]3CC[C@@]4(C)C(CC[C@]5(C)C4C=C[C@]46OC[C@@]7(CCC(C)(C)C[C@H]74)[C@@H](O[C@@H]4O[C@@H](C)[C@H](O)[C@@H](O)[C@H]4O)C[C@]65C)[C@]3(C)CO)O[C@H](CO)[C@@H](O)[C@@H]2O[C@@H]2O[C@H](CO)[C@@H](O)[C@H](O)[C@H]2O)[C@H](O)[C@H](O)[C@H]1O (stereo not given in full)
- max response (CRL-7250): -7.16%
- max response (HaCat): -9.32%
- max response (KB-3-1): -1.23%
- max response (NIH3T3): -25.1%

SMILES: COc1cc2c(c(OC)c1CC=C(C)C)C[C@H](c1ccc(O)c(CC=C(C)C)c1O)CO2
- max response (CRL-7250): 2.21%
- max response (HaCat): -6.86%
- max response (KB-3-1): -4.62%
- max response (NIH3T3): -5.48%

SMILES: Cc1c(F)ccc(C(=O)Nc2cc([N+](=O)[O-])ccc2N2CCN(C)CC2)c1Cl
- max response (CRL-7250): 1.68%
- max response (HaCat): 0.293%
- outcome (KB-3-1): inactive
- max response (NIH3T3): 1.43%

SMILES: Nc1c(S(=O)(=O)c2ccccc2)c2nc3ccccc3nc2n1-c1ccc(F)cc1
- max response (CRL-7250): 2.31%
- max response (HaCat): -0.67%
- max response (KB-3-1): 9.53%
- outcome (NIH3T3): inactive

SMILES: N#Cc1cccc(C(=O)Nc2cc(-c3ccccc3)nn2-c2ccccc2)c1
- max response (CRL-7250): 1.2%
- max response (HaCat): 1.42%
- max response (KB-3-1): -17%
- max response (NIH3T3): -3.88%

SMILES: Cn1c(SCC(=O)N2CCC[C@H]2C(=O)Nc2ccccc2-c2ccccc2)nc2ccccc21
- outcome (CRL-7250): inactive
- max response (HaCat): -3.91%
- max response (KB-3-1): 7.08%
- max response (NIH3T3): -3.15%

SMILES: CCOC(=O)C1=Cc2ccc(C(F)(F)C(F)(F)F)cc2N=C(N)C1
- max response (CRL-7250): -15.9%
- max response (HaCat): -0.757%
- max response (KB-3-1): -20.4%
- max response (NIH3T3): -6.78%

SMILES: CO[C@@H]1[C@H](O)CCC2(CO2)[C@H]1[C@@]1(C)O[C@@H]1CC=C(C)C (stereo not given in full)
- max response (CRL-7250): -6.79%
- max response (HaCat): -1.46%
- outcome (KB-3-1): inactive
- max response (NIH3T3): -13.7%

From PubChem BioAssay (NCATS)
